High-throughput results (PubChem)
Pf growth 48h – Primary qHTS for delayed death inhibitors of the malarial parasite plastid, 48 hour incubation. actives 5.9% (n = 310,000). P. falciparum luciferase growth in erythrocytes, 48 h. Potency, µM (top dose mostly 28.7 µM), most hits filed as inhibitors
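First compound was added to culture medium, then infected red cells at 0.1% parasitemia and 2% hematocrit (final). After incubation at 37 C under 5% CO2, luciferase detection reagent was dispensed and light output recorded.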
AMA1-RON2 inh – qHTS for Inhibitors of AMA1-RON; Towards Development of Antimalarial Drug Lead: Primary Screen; actives 0.2% (n = 360,000); Potency, µM (top dose mostly 58.2 µM), actives largely listed as inhibitors; AlphaScreen AMA1-biotinylated RON2 peptide binding; Plasmodium falciparum AMA1 (3D7) - RON2 peptide interaction; further: nearly all actives have a fitted effect of over 45% in size
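AMA1 (3D7) with his tag at 25 nM final met compounds first, then biotinylated RON2 peptide at 25 nM; detection used donor plus acceptor beads, 10 µg/mL apiece, read by AlphaScreen after 30 min at room temperature.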
SARS PLpro yeast – qHTS of Yeast-based Assay for SARS-CoV PLP | actives 0.19% (n = 330,000) | S. cerevisiae expressing SARS-CoV PLpro, growth rescue | AID 485353, 2010 | Potency, µM (highest dose often 32.9 µM), hits mostly activators; calls by dose curve; further: nearly all actives have a fitted effect of over 55% in size
Pf growth 96h – Primary qHTS for delayed death inhibitors of the malarial parasite plastid, 96 hour incubation; P. falciparum luciferase reporter growth, 96 h; Potency, µM (doses to about 28.7 µM), hits mostly inhibitors; actives 6.9% (n = 320,000); AID 504834, 2011
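Cell-based qHTS: luciferase-tagged P. falciparum in erythrocytes (2% hematocrit, 0.05% parasitemia final) incubated with compounds for 96 hours, 37 C, 5% CO2; luciferase detection reagent then added and luminescence measured.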
Of the large screens only hits and unclear results are named; the others gave an inactive call. Compounds with a hit are over-represented: about 9.4% of the library has one in this group of screens. Unless noted, the call rests on the fitted dose curve; in most records, active means well fitted curve in the direction sought with a large enough effect; inconclusive means small, poorly fitted or top-dose-only effect, or another doubt; inactive means no such curve, though single readings can be large; an effect the other way counts as inactive or inconclusive.

CCOC(=O)Cc1c(C)nc2c(C#N)c[nH]n2c1=O	none
Cc1cc([N+](=O)[O-])nn1CC(=O)N1CCN(Cc2ccccc2)CC1	Pf growth 48h inconclusive, Pf growth 96h 10µM
COc1ccc2[nH]cc(/C=C/c3cc[n+](C)cc3)c2c1	Pf growth 48h 1.04µM, Pf growth 96h 0.465µM
CCOc1ccccc1NC(=O)CN1CCCCCC1	none
COc1ccc(NC(=O)c2ccc(COc3ccc(C)cc3)o2)cc1	Pf growth 96h 5.22µM
CN(C)S(=O)(=O)c1cccc(NC(=S)Nc2ccc3cn[nH]c3c2)c1	none
COc1cc(/C=N/Nc2nc(N3CCCC3)nc(N3CCCC3)n2)ccc1O	Pf growth 48h inconclusive (no result: Pf growth 96h)
COc1cc2cc(CN(CCCN3CCOCC3)C(=O)Nc3ccccc3F)c(=O)[nH]c2cc1OC	none
CN(c1ccc(C(=O)Nc2cccc(O)c2)cc1)S(=O)(=O)c1ccccc1	none
C/C(=N\OCC(=O)Nc1ccc(OC(F)(F)F)cc1)c1ccc2c(c1)OCCO2	Pf growth 96h inconclusive
C/C(=N\NC(=O)c1nnn(-c2nonc2N)c1CN(C)c1ccccc1)c1ccccn1	Pf growth 48h 13.1µM, Pf growth 96h 5.22µM
CCOc1ccc(NC(=O)c2sc3nc4n(c(=O)c3c2C)CCC4)cc1	Pf growth 96h inconclusive
CCCCN(C)CCNC(=O)Cn1c(=O)sc2ccccc21	Pf growth 96h 8.28µM (no result: Pf growth 48h)
O=C(CN1CCCCCC1)Nc1ccc(Br)cn1	none
N#CC1=C(N)Oc2cc(O)ccc2C1c1ccncc1 (configuration not stated)	Pf growth 96h 9.3µM
NC(=O)C1CCN(C2CC(=O)N(Cc3ccc(N4CCCC4=O)cc3)C2=O)CC1 (configuration not stated)	none (no result: Pf growth 96h)
CCN(CC)CCCn1c2c(c(SCC(=O)Nc3cc(C)on3)nc1=O)CCC2	Pf growth 48h inconclusive
S=C(Nc1ccc(CN2CCCCC2)cc1)Nc1cccc(Cl)c1Cl	Pf growth 48h inconclusive
CCC1C/C(=C/c2ccco2)C(=O)/C(=C/c2ccco2)C1 (configuration not stated)	Pf growth 96h 9.28µM (no result: AMA1-RON2 inh)
CCOCCn1c(CN2CCN(C(c3ccccc3)c3ccccc3)CC2)nc2c1c(=O)n(C)c(=O)n2C	Pf growth 48h 1.5µM
COc1ccc(CNC(=S)Nc2cccc(OC)c2)cc1	Pf growth 96h inconclusive
Cc1cccc(N(Cc2ccccc2)C(=O)c2ccc(C)c(S(=O)(=O)N3CCOCC3)c2)c1	Pf growth 48h 7.38µM, Pf growth 96h inconclusive
O=C(Nc1ccc2c(c1)OCCO2)c1cccs1	Pf growth 96h 2.62µM
COc1ccccc1N1CCN(C(=O)C2CCCO2)CC1 (configuration not stated)	none (no result: Pf growth 96h)
Cc1ccc(C(=O)NC2CC2)cc1S(=O)(=O)N1CCOCC1	Pf growth 48h inconclusive
Cc1cccc(NC(=S)N=Nc2c(O)n(C)c3ccc(S(=O)(=O)N4CCOCC4)cc23)c1	Pf growth 48h 8.3µM, Pf growth 96h 2.3µM
O=C(c1cc(Cl)ccc1Cl)N1CCOCC1	Pf growth 96h 13µM
CCCn1nc(C(=O)Nc2nc(-c3ccccn3)cs2)c2ccccc2c1=O	Pf growth 48h 4.1µM, Pf growth 96h 4.1µM
CC1(C)CC2CN(C(=O)Cc3ccccc3)C(C)(C2)C1 (configuration not stated)	none
COc1ccc(OC)c(S(=O)(=O)N2CCC3(CC2)OCCN3S(=O)(=O)c2cccs2)c1	Pf growth 48h inconclusive, Pf growth 96h 10.4µM
O=C(CN1CCCC1)Nc1ccc(Br)cc1[N+](=O)[O-]	Pf growth 96h inconclusive
Cc1ccccc1[C@@]1(C)ON(c2ccccc2C(F)(F)F)C1=O	Pf growth 48h 1.7µM, Pf growth 96h 1µM
CC(C)NCC(O)Cn1c2c(c3ccccc31)CCc1c-2cnn1-c1ccccc1 (configuration not stated)	Pf growth 48h 2.94µM, Pf growth 96h inconclusive
S=C(NCCCN1CCOCC1)N1CCOCC1	none
Cc1ccc(NC(=O)C2CCN(S(=O)(=O)c3ccc4c(c3)NC(=O)C(C)S4)CC2)c(C)c1 (configuration not stated)	Pf growth 48h inconclusive, Pf growth 96h inconclusive
O=C(C1=NOC2(C1)C(=O)Nc1ccccc12)N1CCOCC1 (configuration not stated)	none (no result: Pf growth 48h, SARS PLpro yeast, Pf growth 96h)
CS(=O)(=O)c1cccc(C(=O)OCCCC(=O)c2ccccc2)c1	none (no result: Pf growth 48h, Pf growth 96h)
Cc1cc2oc(=O)cc(CN3CCCCC3C)c2cc1C(C)C (configuration not stated)	Pf growth 48h 15µM, Pf growth 96h inconclusive
C=CCOc1c(OC)cc(Cl)cc1C1NC(=O)NC(C)=C1C(C)=O (configuration not stated)	Pf growth 96h 3.3µM (no result: SARS PLpro yeast)
Cc1ccc(OCCNC(=O)/C=C/c2ccco2)cc1C	none
CN1CCN(C(=S)c2cn(Cc3ccccc3)c3ccccc23)CC1	none
CC(C)N(CCCNC(=O)c1ccc(N2CCCC2=O)cc1)Cc1ccccc1	Pf growth 96h 1.3µM
CCNC(=S)NNC(=O)CCc1nc2cc(Cl)ccc2n(Cc2ccccc2)c1=O	Pf growth 48h inconclusive, Pf growth 96h 5.9µM
C=C(C1=CCN(S(=O)(=O)C(C)(C)C)[C@H]1CCO)c1ccccc1	none (no result: Pf growth 48h, SARS PLpro yeast, Pf growth 96h)
COc1cc(/C=C/c2ccc3c(Br)cc(Br)c(O)c3n2)ccc1O	Pf growth 48h 9.28µM, Pf growth 96h 3.7µM
CCOC(=O)C1(CC2CC2)CCN(Cc2ccc(O)c(Cl)c2)CC1	Pf growth 48h 4.1µM (no result: AMA1-RON2 inh)
CC(=O)c1ccc(S(=O)(=O)N(C)CCCC(=O)N(C)Cc2c(F)cccc2Cl)cc1	Pf growth 48h inconclusive, Pf growth 96h 12µM
O=C(NCCc1nnc2ccc(NCc3ccc(Cl)cc3)nn12)c1ccccc1	none
C=CCn1c(SCC(=O)Nc2ccc(-c3nc4ccc(C)cc4s3)cc2)nnc1-c1ccncc1	Pf growth 96h inconclusive
C/C=C(\C)C(=O)N1CC2(CC(c3cccc(NC(=O)COc4ccc(Cl)cc4)c3)=NO2)C[C@@H]1C(N)=O (some centres not stated)	Pf growth 48h 12µM, Pf growth 96h inconclusive
COc1cccc(NC(=O)CN2CCN(CC(=O)Nc3ccc(F)cc3)CC2)c1	none
COC(=O)c1c(NC(=O)c2cccc(N3C(=O)CCC3=O)c2)sc2c1CCN(C(C)=O)C2	Pf growth 96h 9.28µM
CN1/C(=C\C(=O)c2cccs2)C(C)(C)c2ccccc21	Pf growth 48h 9.3µM
COc1cccc(/C=C2\SC(=O)N(CCC(=O)N3CCCCC3CCO)C2=O)c1 (configuration not stated)	Pf growth 48h inconclusive, Pf growth 96h 10.4µM
CCC(C)(C)n1nnnc1C(c1ccc(C)cc1)N1CCN(Cc2ccc3c(c2)OCO3)CC1 (configuration not stated)	Pf growth 48h 15µM, Pf growth 96h inconclusive
